This passage reports Euclidean distance results from the supplement of paper PMC10127200.

Common to all, as to assay: Euclidean distance of Cell Painting phenotypic profile (signed KS, 77 features) to DMSO centroid (dimensionless distance); 5 or 10 uM (library dependent); higher = stronger phenotypic change vs DMSO (phenoactivity)
Common to all, as to conditions: 48 h

The test system of experiment [1] is 786-O. The essentials:
(§1)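 Harmony extracted 77 features from 20X confocal images (9 fields/well) of stained cells, scoring each as a signed Kolmogorov-Smirnov statistic against same-plate vehicle wells. The cells, five cancer lines and a healthy fibroblast line, had received library compounds for 48 h at 10 or 5 uM depending on library, with 0.1% DMSO final. Phenoactivity is the Euclidean distance from each plate-position-corrected, correlation-weighted, top-dose replicate-averaged profile to the median vehicle profile.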

Experiment [2] concerns A549. In short, it runs like this: as §1
The test system of experiment [3] is DU145. In short, it runs like this:
as §1

The subject of experiment [4] is FB. In short, it runs like this: as §1
Experiment [5] relates to HEPG2. The essentials: as §1
Experiment [6] relates to OVCAR4. The essentials: as §1

Where “and” joins values, the source holds several entries; their conditions need not be identical. Equal entries are not always repeated. Structures can show the parent of a compound that is named as a salt.

`O=C(O)Cc1ccccc1Nc1c(Cl)cccc1Cl` [Diclofenac Potassium]: the Euclidean distance came to 1.38 in experiment [1]; 0.427 in experiment [2]; 0.963 in experiment [3]; 1.35 in experiment [4]; 1.1 in experiment [5]; 0.893 in experiment [6].
Regarding `CCN1CC(CCN2CCOCC2)C(c2ccccc2)(c2ccccc2)C1=O` (centres undefined) [Doxapram HCl], the Euclidean distance in experiment [1] came out at 0.672; in experiment [2], 0.512; in experiment [3] it was 0.481; in experiment [4], 0.699; in experiment [5], 0.498; in experiment [6], 0.962.
With `CC[C@@]1(O)C(=O)OCc2c1cc1n(c2=O)Cc2cc3cc(O)ccc3nc2-1` [Hydroxy Camptothecine], the Euclidean distance in experiment [1] is 3.83; in experiment [2] it was 4.01; in experiment [3], 3.99; in experiment [4], 3.74; in experiment [5], 3.55; in experiment [6] it was 2.89.
Consider `CCOC(=O)C1=C[C@]2(CC)CCCN3CCc4c(n1c1ccccc41)[C@@H]32` [Vinpocetine], for which the Euclidean distance in experiment [1] came out at 1.12; in experiment [2] it was 0.68; in experiment [3], 0.699; in experiment [4], 0.994; in experiment [5], 0.98; in experiment [6], 1.81.
Turning to `COCC1=C(C(=O)OC(C)OC(=O)OC(C)C)N2C(=O)[C@@H](NC(=O)/C(=N\OC)c3csc(N)n3)[C@H]2SC1` (some centres undefined) [Cefpodoxime proxetil], the Euclidean distance was found to be 1.25 in experiment [1]; 0.683 in experiment [2]; 0.813 in experiment [3]; 1.04 in experiment [4]; 0.687 in experiment [5]; 0.958 in experiment [6].
On to `COc1ccc(C(=O)Nc2sc3c(c2C(N)=O)CCCC3)cc1OC`, for which the Euclidean distance in experiment [1] was 1.04; in experiment [2], 2.61; in experiment [3], 1.02; in experiment [4] it was 0.845; in experiment [5] it was 0.747; in experiment [6] it was 2.82.
`O=C(NCc1ccccc1)c1csc(Nc2ccncn2)n1` [Thiazovivin]: the Euclidean distance in experiment [1] was 1.92; in experiment [2], 1.18; in experiment [3], 2.87; in experiment [4] it was 2.01; in experiment [5] it was 1.84; in experiment [6], 1.6.
For `Cc1ccc(S(=O)(=O)NC(=O)NN2CC3CCCC3C2)cc1` (centres undefined) [Gliclazide], the Euclidean distance in experiment [1] was 1.36; in experiment [2] it was 0.771; in experiment [3] it was 1.24; in experiment [4] it was 1.14; in experiment [5] it was 1.07; in experiment [6], 1.65.
Turning to `COc1cc(OC)c2c(=O)[nH]c(-c3cc(C)c(OCCO)c(C)c3)nc2c1` [Apabetalone (RVX-208)], the Euclidean distance in experiment [1] was 1.25; in experiment [2], 0.468; in experiment [3] it was 1.25; in experiment [4] it was 0.996; in experiment [5], 0.48; in experiment [6], 0.642.
Take `CC(C)c1c(C(=O)Nc2ccccc2)c(-c2ccccc2)c(-c2ccc(F)cc2)n1CC[C@@H](O)C[C@@H](O)CC(=O)O` [Atorvastatin Calcium]: the Euclidean distance in experiment [1] stood at 2.68; in experiment [2], 1.33; in experiment [3], 1.15; in experiment [4], 3.05; in experiment [5], 2.23; in experiment [6] it was 1.8.
As to `Oc1ccc(-c2nc(-c3ccc(F)cc3)c(-c3ccncc3)[nH]2)cc1`, the Euclidean distance was found to be 1.58 in experiment [1]; 0.841 in experiment [2]; 1.39 in experiment [3]; 1.38 in experiment [4]; 2.99 in experiment [5]; 2.17 in experiment [6].
Turning to `O=C(O)CCCc1ccccc1` [Sodium Phenylbutyrate], the Euclidean distance in experiment [1] turned out to be 0.697; in experiment [2], 0.666; in experiment [3], 1.02; in experiment [4], 0.829; in experiment [5], 0.249; in experiment [6] it was 1.01.
For the compound `Cc1cc(CC(C)CC(C)(C)C)n(O)c(=O)c1` (centres undefined) [Piroctone Olamine], the Euclidean distance in experiment [1] came out at 2.93; in experiment [2] it was 3.56; in experiment [3] it was 4.37; in experiment [4], 3.73; in experiment [5] it was 3.88; in experiment [6], 4.49.
Consider `CNC(=O)c1ccc2cc([C@@]3(O)CCn4cncc43)ccc2c1` [TAK-700 (Orteronel)], for which the Euclidean distance in experiment [1] was 0.951; in experiment [2] it was 0.683; in experiment [3], 0.67; in experiment [4], 1.1; in experiment [5] it was 1.1; in experiment [6], 0.845.
In the case of `CCN1CCN(Cc2ccc(Nc3ncc(F)c(-c4cc(F)c5nc(C)n(C(C)C)c5c4)n3)nc2)CC1` [Abemaciclib], the Euclidean distance in experiment [1] is 4.11; in experiment [2], 4.37; in experiment [3], 3.65; in experiment [4], 4.04; in experiment [5], 3.81; in experiment [6], 3.89.
For `CN(c1ncccc1CNc1nc(Nc2ccc3c(c2)CC(=O)N3)ncc1C(F)(F)F)S(C)(=O)=O`, the Euclidean distance in experiment [1] is 1.25 and 2.75; in experiment [2], 3.05 and 1.62; in experiment [3], 2.34 and 1.3; in experiment [4], 3.61 and 1.66; in experiment [5] it was 2.58 and 1.31; in experiment [6], 3.25 and 1.45.
`CO[C@H]1C[C@H](O[C@@H]2/C(C)=C/C[C@@H]3C[C@@H](C[C@]4(CC[C@H](C)[C@@H](C5CCCCC5)O4)O3)OC(=O)[C@@H]3C=C(C)/C(=N/O)[C@H]4OC/C(=C\C=C\[C@@H]2C)[C@]43O)O[C@@H](C)[C@@H]1O` [Selamectin]: the Euclidean distance in experiment [1] worked out at 1.94; in experiment [2], 3.16; in experiment [3], 6.67; in experiment [4], 1.24; in experiment [5] it was 0.681; in experiment [6], 1.04.
As to `O=C1c2cccc(O)c2C(=O)c2c(O)cccc21` [Danthron], the Euclidean distance came to 1.02 in experiment [1]; 0.914 in experiment [2]; 1.19 in experiment [3]; 0.924 in experiment [4]; 0.868 in experiment [5]; 1.12 in experiment [6].
For `CC(C)N1CCN(Cc2cnc(-c3cc(-c4cccc5[nH]ccc45)cc4[nH]ncc34)o2)CC1`, the Euclidean distance in experiment [1] amounted to 3.29; in experiment [2] it was 3.89; in experiment [3], 3.41; in experiment [4], 3.33; in experiment [5] it was 3.14; in experiment [6], 3.89.
